KinaseGlo FLuc – counter-screen: inhibitors of Kinase-Glo firefly luciferase | Q27757 | Kinase-Glo luciferase, ATP luminescence, 8 min | Potency, µM (doses to about 38.3 µM), without a hit: at the top dose activity change, negative = inhibition, usual class: inhibitors | 0.28% of 200,000 active; also: % is scaled to controls: 0 for no effect and ±100 for the full control effect; nearly all actives have a fitted effect of over 60% in size
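Light output from Kinase-Glo luciferase with luciferin and 10 uM ATP in 50 mM imidazole pH 7.2, KCl, MgCl2, Tween 20, BSA; compound pin-delivered, 8-min ambient incubation, then luminescence read.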
Rab9 promoter act – Rab9 promoter activation; Huh7 Rab9 promoter-luciferase reporter, luminescence, 24 h; 2.8% of 320,000 active; AID 485297; Potency, µM (top dose mostly 9.22 µM), inactives show at the highest dose activation, negative = inhibition, usual class: activators; also: % of control where 0% means no effect; nearly all actives have a fitted effect of over 60% in size
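Promoter activation is measured as luciferase luminescence in Huh7 cells stably transfected with a Rab9 promoter–luciferase construct, following 24 h compound exposure at 37 °C and 10 min reagent incubation at ambient temperature.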
SMN2 splice enh – SMN2 splice variant enhancement; 2.8% of 210,000 active; AID 1458; HEK293 SMN2-luciferase splicing reporter, luminescence, 30-36 h; Potency, µM (doses to about 46.1 µM), without a hit: top-dose activity change, positive = activation, usual class: activators; also: % of control where 0% means no effect; nearly all actives have a fitted effect of over 55% in size
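HEK293 cells carry an SMN2 minigene-luciferase reporter in which exon 7 inclusion puts luciferase in frame. Cells were seeded at 2000 cells/well, attached for 10-12 hours, then exposed to compounds for 30-36 hours at 37C before ONE-Glo luminescence.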
FLuc modulator – firefly luciferase modulation, counter-screen for miR-21 project | P08659 | purified FLuc, Km substrates, luminescence inhibition | Potency, µM (series often up to 57.5 µM), for inactives: at the top dose activity change, negative = inhibition, hits mostly inhibitors | 6.9% of 360,000 active;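 also: plate controls were vehicle for no effect and reference inhibitor for full effect; nearly all actives have a fitted effect of over 55% in size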
Target sequence (P08659 whole entry, looked up): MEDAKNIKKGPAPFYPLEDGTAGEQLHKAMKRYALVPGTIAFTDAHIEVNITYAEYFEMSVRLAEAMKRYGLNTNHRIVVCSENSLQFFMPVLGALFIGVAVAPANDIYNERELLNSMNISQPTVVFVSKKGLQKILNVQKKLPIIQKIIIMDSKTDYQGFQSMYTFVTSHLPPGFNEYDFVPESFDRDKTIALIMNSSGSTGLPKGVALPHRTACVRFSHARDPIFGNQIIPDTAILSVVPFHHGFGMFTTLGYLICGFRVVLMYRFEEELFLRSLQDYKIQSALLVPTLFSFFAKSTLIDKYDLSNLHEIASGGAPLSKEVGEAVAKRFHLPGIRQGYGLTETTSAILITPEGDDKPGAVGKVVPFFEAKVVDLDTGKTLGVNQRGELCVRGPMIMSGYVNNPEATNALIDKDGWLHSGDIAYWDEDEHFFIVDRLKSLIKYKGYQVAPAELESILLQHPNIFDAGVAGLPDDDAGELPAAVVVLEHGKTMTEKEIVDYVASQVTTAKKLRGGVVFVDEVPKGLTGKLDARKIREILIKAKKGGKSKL
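Purified P. pyralis luciferase, 10 nM final, with Km-level 10 uM D-luciferin and 10 uM ATP in 50 mM Tris acetate pH 7.5, 10 mM Mg acetate, 0.01% Tween-20, 0.05% BSA; 6-point qHTS titration about 60 µM downward; luminescence read.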
NPC1 prom act – activates the NPC1 promoter. Huh7 NPC1 promoter luciferase reporter, 24 h. Potency, µM (doses to about 9.22 µM), without a hit: top-dose activation, actives largely listed as activators. 2.4% of 320,000 active. AID 485313; also: % of control where 0% means no effect; nearly all actives have a fitted effect of over 60% in size
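Huh7 reporter cells (NPC1 promoter driving luciferase) are dosed with compound for 24 h at 37 °C, 5% CO2; luciferase detection reagent is then added and luminescence measured after 10 min at ambient temperature.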
ELG1 genotoxic – inducers of genotoxicity in HEK293T ELG1-luciferase cells. HEK293T ELG1-luciferase reporter, luminescence, 16 h. Potency, µM (top dose mostly 46 µM), inactives show at the highest dose activity change, positive = activation, hits mostly activators. 1.3% of 330,000 active; also: % of control where 0% means no effect; nearly all actives have a fitted effect of over 60% in size
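Cells (2,000/well) expressing the ELG1-luciferase fusion are dosed by pin tool and kept 16 hr at 37 °C, 5% CO2. Signal comes from ONE-Glo luciferase reagent after 30 min at room temperature.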
* hit, by the source's call; u = inconclusive; x = not tested or not shown. This is a sample that favours compounds with a hit; in the whole collection about 7.5% have one here. Calls follow the shape of the dose curve; as a rule, active = well fitted curve in the direction sought with a large enough effect; inconclusive = small, poorly fitted or top-dose-only effect, or another doubt; inactive = no such curve, though single readings can be large; an effect the other way counts as inactive or inconclusive. Potency is read from the fitted curve at half-maximal effect.

SMILES	KinaseGlo FLuc	Rab9 promoter act	SMN2 splice enh	FLuc modulator	NPC1 prom act	ELG1 genotoxic
CC(=O)Nc1ccc(S(=O)(=O)NCCc2csc3nc(-c4ccc(Cl)cc4)nn23)cc1	x	x	x	-13%	x	x
O=C1CC(N2CCN(c3nc4ccccc4s3)CC2)C(=O)N1c1ccc(F)cc1 (stereo unspecified)	0%	1%	12%	-1%	3%	1%
CN(Cc1ccco1)c1ncnc2ccc(-c3cccc(Cl)c3)cc12	x	-1%	x	2%	-3%	x
Cc1sc(NC(=O)c2cccs2)c(C(N)=O)c1C	-13%	u	10µM*	11µM*	18%	u
O=C1NC(c2ccc(Br)cc2)=N/C1=C/c1ccco1	0%	2.5µM*	7.1µM*	0.6µM*	3.5µM*	u
COc1cc(/C=C2/CC/C(=C/c3ccc(O)c(OC)c3)C2=O)ccc1O	x	-2%	x	11µM*	-5%	-4%
CN(C)c1ccc(/C=N/NC(=O)c2ccc(NC(=O)c3ccccc3)cc2)cc1	x	12%	x	-17%	1%	8%
N=c1nc(N)nc2n1NC(c1ccc(F)cc1)=CS2	0%	-2%	20%	15µM*	-1%	16%
O=C(NCCOc1ccc(Cl)cc1)c1ccc2c(c1)OCCO2	x	3.5µM*	x	8.5µM*	3.2µM*	u
CCOc1ccc(-c2nnc(SCC(=O)NCc3ccccc3Cl)o2)cc1	x	x	x	17µM*	x	x
Cc1nc(C)c(C(=O)Nc2cccc(Cl)c2)o1	-2%	1%	4%	-17%	7%	-2%
Cc1c(Cl)cccc1NS(=O)(=O)c1ccc(NS(=O)(=O)c2ccc3c(c2)OCCO3)cc1	x	x	7%	u	x	x
CCNC(=S)N/N=C/c1cc(C)n(-c2ccc(Cl)cc2)c1C	4%	u	18µM*	17µM*	u	u
O=C(NCCc1ccccc1Cl)c1ccc(Cn2c(=O)c3cccn3c3cccnc32)cc1	x	x	x	-2%	x	x
Cc1ccccc1-c1nnc(SCC(=O)N2CCCc3ccccc32)o1	x	x	-11%	u	x	x
O=C(/C=C\c1ccccc1OC(=O)c1ccccc1F)c1cc2ccccc2o1	-2%	u	-117%	2.1µM*	u	16µM*
COc1ccc(CCNC(=O)C(=O)NCC(c2ccco2)S(=O)(=O)c2ccccc2)cc1OC (stereo unspecified)	x	x	x	-2%	x	x
O=C(COC(=O)Cc1c(Cl)cccc1Cl)NC1CCCC1	x	x	x	x	x	2%
COC(=O)c1ccc(NC(=O)c2ccc3c(c2)OCO3)cc1	-4%	u	u	u	2.8µM*	6.5µM*
Cc1nc(-c2ccc3c(c2)OCCCO3)cs1	x	1.6µM*	x	7.6µM*	1.8µM*	u
Cc1csc(SCc2nnc(-c3ccc(Cl)cc3)o2)n1	0%	2.8µM*	u	7.6µM*	2.8µM*	10µM*
CC(C)CNC(=O)Nc1cc(C(=O)NCc2ccc(C(C)C)cc2)ccc1N1CCCC1	x	x	x	-13%	x	x
CCCCCCSc1ccc(-c2nc3ccc(C)cn3c2NCc2ccccc2)cc1OC	x	1%	x	-2%	-2%	-3%
CC(OC(=O)c1ccc(NC(=O)CC#N)cc1)C(=O)NC(c1ccccc1)c1ccccc1 (stereo unspecified)	x	x	x	x	x	1%
Cc1cc(C(=O)COc2ccc(F)cc2Br)c(C)n1C	1%	28%	13%	21µM*	14%	8%
SMILES	KinaseGlo FLuc	Rab9 promoter act	SMN2 splice enh	FLuc modulator	NPC1 prom act	ELG1 genotoxic
Cc1cccc(OC(=O)c2cc(-c3ccc4c(c3)OCCO4)on2)c1	x	x	x	4.8µM*	x	x
O=C(CNC(=O)c1ccc2c(c1)OCCO2)N=Nc1c(O)[nH]c2ccccc12	x	-1%	x	0%	0%	1%
COc1cccc(C(=O)Nc2nc3c(s2)CN(C)CC3)c1	-22%	u	11%	19µM*	u	18%
Cc1ccc(-c2cc(N)n[nH]2)cc1	-5%	3%	u	u	5%	0%
COc1ccccc1NC(=O)COC(=O)c1c(C)nn(-c2ccccc2)c1C	x	u	x	7.6µM*	u	14%
COc1ccc(C(=O)Nc2cccc(C(C)=O)c2)c(OC)c1OC	-2%	23%	-3%	12µM*	20%	u
CC1(C)CC(=O)C=C(c2cccc(Br)c2)C1	x	-3%	x	-12%	-2%	1%
CN(Cc1ccccc1)S(=O)(=O)c1ccc(-c2cnc(C3CC3)o2)cc1	x	x	x	-2%	x	x
COc1cccc(OCc2cc(C(=O)N3CCN(C4CCCC4)CC3)no2)c1	x	-5%	x	-5%	1%	1%
Cc1ccc(NC(=O)COC(=O)C2CC2(Cl)Cl)cc1C (stereo unspecified)	3%	-1%	-8%	8.5µM*	1%	3%
Cc1ccc(S(=O)(=O)N2CCN(Cc3ccccc3)CC2)c(C)c1NS(C)(=O)=O	x	x	x	0%	x	x
CC(C)c1ccc(NC(=O)c2ccc3c(c2)C(=O)N(Cc2cccnc2)C3=O)cc1	x	0%	x	u	-5%	-5%
COc1ccc(-c2nc(C)c(CCNC(=O)c3cccs3)s2)cc1OC	x	x	x	17µM*	x	x
COc1cccc2cc(C(=O)NCCc3ccccc3)c(=O)oc12	x	5%	x	11µM*	5%	u
N#Cc1ccc(N=c2ssnc2Cl)cc1	-4%	9%	14%	15µM*	9%	0%
CC(C)Cn1nc(NC(=O)c2cccs2)c2cc3ccccc3nc21	x	-1%	x	u	-4%	-8%
O=C(CS(=O)(=O)c1ccccc1)c1cc2ccccc2oc1=O	x	-1%	x	1.5µM*	1%	5%
Cc1csc(N/N=C/c2ccccn2)n1	u	0.45µM*	3.5µM*	2.1µM*	4%	12µM*
CCOC(=O)c1cccc(NC(=O)c2cc3c(=O)n(C)c4ccccc4c3n2C)c1	x	x	10%	1%	x	x
COc1ccc(CC(=O)Nc2ccc(-c3csc(C)n3)cc2)cc1	-4%	1%	x	-6%	1%	2%
COc1ccc(CCNC(=O)CCc2cn(Cc3ccccc3Cl)c3ccccc23)c(OC)c1	x	x	x	-2%	x	x
N#C/C(C(=O)c1ccccc1)=C1/CCCCCN1	-8%	2.5µM*	u	21µM*	u	u
COc1cccc(/C=C2\SC(=S)N(CCCC(=O)Nc3ccc(C(=O)O)cc3)C2=O)c1	x	-13%	x	21µM*	-3%	1%
COc1cccc(N/C(C)=C/C(=O)c2ccc(Br)cc2)c1	13%	u	18µM*	5.4µM*	u	u
COc1ccc(/C=C2\SC(=S)N(C(C)C(=O)NC3C=CS(=O)(=O)C3)C2=O)cc1 (stereo unspecified)	x	15%	x	17µM*	11%	1%

Assay outcomes from PubChem.
